Data from the supplement of paper PMC6555819.

The sequences below were run on PPARg:RXRa 30nM:10nM, anti-RXR (NR concentration 30 nM, RXRa partner concentration 10 nM) (assay: PBM binding z-score (relative to random genomic background probes); higher = stronger binding; sequences stand for … in GC…GCGATTGACAGCGTAGAATGAAGG).
In short: (§1)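 Custom Agilent 4×180K protein-binding microarrays carried double-stranded probes. Their 34-nt variable regions held direct-repeat seeds, single-nucleotide variants, half-site ablations and random human genomic background sequences. Arrays were incubated 1 h with ligand-free nuclear receptor dimers in PBS pH 7.4, 2% milk, 0.02% Triton X-100, 1 mM DTT, 0.2 mg/mL BSA and 0.4 mg/ml salmon testes DNA. Antibodies against each partner (one per run) detected binding, and scanned fluorescence was regression-normalized. Binding z-scores use random background probes as reference.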

Row | Sequence | PBM binding z-score
1 | ACTATTAGTTGAGACGAGGACAACCGATAGGTTG | 0.0741
2 | GGTATTAGTTGAAAGGGCAACCGAATGATTCTCG | 3.13
3 | CCGACTGGGGCAAGGGTACCATAACGCACAGCCA | 2.6
4 | CGTCCAAGGTCAGCAGGTCAGTGACAGCGACGTG | 1.26
5 | CAAGCTAGGTCACGAAAGGTCAAAGTCGAATGAC | 4.23
6 | TAGCCTAGGTCATGCGGGCCATTATAGTGTCGGC | 0.148
7 | CAAACTAGGTCACCGGAAGGTCAAAGACCGCATG | 5.86
8 | TCATATAGGTAAATGCTAGGTGAAAGCCCGATCT | 3.75
9 | CTCGAAAGGTCGTGCTCAGGCGAGTATACCAAAC | 0.448
10 | GCTAGTTGGTCAGTAAAAGTTCACACACCGGTCG | 0.387
11 | CCGACTGGGGCATAAGGTTACCTTAAGCCAGCCC | 0.872
12 | TAGCCTAGGTCATTCAGGGGCCAGTAAAGAAAGC | 0.576
13 | CATACTGGGTCAGCTAGGCCAGAGTAGGGACGGC | 0.499
14 | CAGCCTAGGTCAGTGCCAGTATAGGAGGAACGTT | -0.196
15 | TCTCGGAGGACACGAAAGGTCAGATCTCGACATC | 3.01
16 | CAAACTAGGTCAAAGGTCCAAGTCGAGCCAACCA | 12.4
17 | CAAACTAGGTCCAAGGTCAAAGTCGAGCCAACCA | 7.65

What follows are sequences tested on PPARg:RXRa 90nM:30nM, anti-RXR (NR concentration 90 nM, RXRa partner concentration 30 nM) in the same assay as above.
In short: as §1

Row | Sequence | PBM binding z-score
18 | CGTCCAAGGTCAAGGTCGGTGAAAGAGACTCGAA | 4.39
19 | TCTTGTAGATCAATAGAGGTTCAGAAAGTGCGCT | 2.47
20 | CCTACTGGGCCAACGTCATTGATCAGTCAAAGCA | 0.3
21 | AGAACGAGGGCACGCAGAGTTGATAGCAGAGTAG | 1.35
22 | GCCTATAGGTAATACAAGGTGAAAGTCCGATTGT | 0.57
23 | TAGCCTAGGTCATTGGGCGAGTATAGTACGCATC | 1.8
24 | ACAGACAGGTGAGTGAAGGTAACTAAGCTGGACG | -0.406
25 | TTACCAAGTTGAGCTGAGGTCGTTGATCCAACTC | -0.0903
26 | TGAGTGAGGTTAAAGATCAGGGAACGTGGCGTCG | 3.92
27 | CCTCGGAGGACTGAAGGTCAGAGCTGTCCGCTTT | -0.111
28 | CCTACTGGGCCACGGTCATTGATCAGTCAAAGCA | 1.1
29 | GGAACGAGGACATTCGAGTTGATAGCATGGCGAT | -0.155
30 | CTACCAAGGAGAACAAGGTCGTTGATTACTATTC | -0.114
31 | TCGAGTAGGTTGGGGGCATTCAGAATGGCGTCGA | 2.28
32 | CCAGATAGGTGAAAGGTAACTCAGTCTGGTACGC | 7.93
33 | ACTCGGAGGACAAAGGCCAGAGCTACGCCAGTGA | 1.97
34 | CAAACTAGGTCAAGTTCAAAGTCGGTTTGTGCCA | 7.46
35 | GTACCAAGGTGGATAGGTCGTTGATGAGTAGGCG | 0.026
36 | TCTGCTCGGTCAGTTGGTCAGCTAACGAGCTGCC | 0.52
37 | CATACAGTGTCAGCTAGGCCAGAGTAGGGACGGC | -0.243

Row | Sequence | PBM binding z-score
38 | CGTCCAAGGACAAAGGTCAGTGAAGAGATGACGG | 5.51
39 | TCTATTACTTGATTAGGGCAACCGAAACAGCGGA | 2.94
40 | ACTATTAGTTGAGACGAGGACAACCGATAGGTTG | 0.0272
41 | GGTATTAGTTGAAAGGGCAACCGAATGATTCTCG | 4.79
42 | CCGACTGGGGCAAGGGTACCATAACGCACAGCCA | 4.6
43 | CGTCCAAGGTCAGCAGGTCAGTGACAGCGACGTG | 2.97
44 | CAAGCTAGGTCACGAAAGGTCAAAGTCGAATGAC | 6.31
45 | TAGCCTAGGTCATGCGGGCCATTATAGTGTCGGC | 1.56
46 | CAAACTAGGTCACCGGAAGGTCAAAGACCGCATG | 7.65
47 | TCATATAGGTAAATGCTAGGTGAAAGCCCGATCT | 3.05
48 | CTCGAAAGGTCGTGCTCAGGCGAGTATACCAAAC | 1.95
49 | GCTAGTTGGTCAGTAAAAGTTCACACACCGGTCG | 1.5
50 | CCGACTGGGGCATAAGGTTACCTTAAGCCAGCCC | 2.64
51 | TAGCCTAGGTCATTCAGGGGCCAGTAAAGAAAGC | 1.76
52 | CATACTGGGTCAGCTAGGCCAGAGTAGGGACGGC | 2.06
53 | CAGCCTAGGTCAGTGCCAGTATAGGAGGAACGTT | 0.0661
54 | TCTCGGAGGACACGAAAGGTCAGATCTCGACATC | 2.77
55 | CAAACTAGGTCAAAGGTCCAAGTCGAGCCAACCA | 12.2
56 | CAAACTAGGTCCAAGGTCAAAGTCGAGCCAACCA | 8.28

What follows are sequences tested on PPARg:RXRa DBDmut IVT, anti-RXR (DBD mutation: RXRa K156A/R161A, NR concentration 270 nM, RXRa partner concentration 90 nM) in the same assay as above.
In short: as §1

Row | Sequence | PBM binding z-score
57 | CGTCCAAGGTCAAGGTCGGTGAAAGAGACTCGAA | 3.16
58 | TCTTGTAGATCAATAGAGGTTCAGAAAGTGCGCT | 1.62
59 | CCTACTGGGCCAACGTCATTGATCAGTCAAAGCA | 3.87
60 | AGAACGAGGGCACGCAGAGTTGATAGCAGAGTAG | 4.1
61 | GCCTATAGGTAATACAAGGTGAAAGTCCGATTGT | 1.99
62 | TAGCCTAGGTCATTGGGCGAGTATAGTACGCATC | 1.88
63 | ACAGACAGGTGAGTGAAGGTAACTAAGCTGGACG | 0.098
64 | TTACCAAGTTGAGCTGAGGTCGTTGATCCAACTC | -0.673
65 | TGAGTGAGGTTAAAGATCAGGGAACGTGGCGTCG | 0.116
66 | CCTCGGAGGACTGAAGGTCAGAGCTGTCCGCTTT | -0.418
67 | CCTACTGGGCCACGGTCATTGATCAGTCAAAGCA | 4.71
68 | GGAACGAGGACATTCGAGTTGATAGCATGGCGAT | 0.421
69 | CTACCAAGGAGAACAAGGTCGTTGATTACTATTC | 0.168
70 | TCGAGTAGGTTGGGGGCATTCAGAATGGCGTCGA | 1.25
71 | CCAGATAGGTGAAAGGTAACTCAGTCTGGTACGC | 5.2
72 | ACTCGGAGGACAAAGGCCAGAGCTACGCCAGTGA | -0.0476
73 | CAAACTAGGTCAAGTTCAAAGTCGGTTTGTGCCA | 8.65
74 | GTACCAAGGTGGATAGGTCGTTGATGAGTAGGCG | -0.637
75 | TCTGCTCGGTCAGTTGGTCAGCTAACGAGCTGCC | 0.685
76 | CATACAGTGTCAGCTAGGCCAGAGTAGGGACGGC | -0.0696

Row | Sequence | PBM binding z-score
77 | CGTCCAAGGACAAAGGTCAGTGAAGAGATGACGG | 0.675
78 | TCTATTACTTGATTAGGGCAACCGAAACAGCGGA | 2.08
79 | ACTATTAGTTGAGACGAGGACAACCGATAGGTTG | 0.000503
80 | GGTATTAGTTGAAAGGGCAACCGAATGATTCTCG | 0.803
81 | CCGACTGGGGCAAGGGTACCATAACGCACAGCCA | 2.26
82 | CGTCCAAGGTCAGCAGGTCAGTGACAGCGACGTG | 3.56
83 | CAAGCTAGGTCACGAAAGGTCAAAGTCGAATGAC | 5.1
84 | TAGCCTAGGTCATGCGGGCCATTATAGTGTCGGC | 2.07
85 | CAAACTAGGTCACCGGAAGGTCAAAGACCGCATG | 8.27
86 | TCATATAGGTAAATGCTAGGTGAAAGCCCGATCT | 3.61
87 | CTCGAAAGGTCGTGCTCAGGCGAGTATACCAAAC | 0.449
88 | GCTAGTTGGTCAGTAAAAGTTCACACACCGGTCG | 0.674
89 | CCGACTGGGGCATAAGGTTACCTTAAGCCAGCCC | 2.68
90 | TAGCCTAGGTCATTCAGGGGCCAGTAAAGAAAGC | 1.81
91 | CATACTGGGTCAGCTAGGCCAGAGTAGGGACGGC | 4.6
92 | CAGCCTAGGTCAGTGCCAGTATAGGAGGAACGTT | 1.7
93 | TCTCGGAGGACACGAAAGGTCAGATCTCGACATC | 2.03
94 | CAAACTAGGTCAAAGGTCCAAGTCGAGCCAACCA | 8.79
95 | CAAACTAGGTCCAAGGTCAAAGTCGAGCCAACCA | 2.64
